Test [1] has as its target Bile acid receptor (Homo sapiens) (UniProt Q96RI1). Briefly: ATG_IR1_CIS: Attagene CIS-FACTORIAL HepG2 Assay for human Nuclear Receptor Subfamily 1 Group H Member 4 (NR1H4), IR1 submotif (AID 2282946). The settings on record: IR1 reporter transcription, actives raise or lower the signal. In short, it runs like this:
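HepG2 cells transiently transfected with multiple cis-promoter-driven reporter units to measure endogenous transcription factor activity; 24 h exposure. Reporter mRNA read by RT-PCR, FAM labelling, HpaI digestion and capillary electrophoresis. Bidirectional fit versus DMSO.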

Test [2] can be described thus: ATG_GRE_CIS: Attagene CIS-FACTORIAL HepG2 Assay for human Glucocorticoid Response Elements (GRE) (AID 2282947). The settings on record: HepG2 GRE cis-reporter, Attagene multiplex mRNA; actives raise or lower the signal. In a few lines:
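Transiently transfected HepG2 cells carrying GRE cis-reporter units (endogenous TF activity) dosed 24 h; reporter mRNA quantified by RT-PCR, 6-FAM labelling, HpaI digestion and capillary electrophoresis. Bidirectional fit versus DMSO baseline.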

The nature of test [3]: ATG_ISRE_CIS: Attagene CIS-FACTORIAL HepG2 Assay for human Interferon Regulatory Factor 1 (IRF1) binding to an Interferon-Stimulated Response Element (ISRE) (AID 2282948). The settings on record: HepG2 ISRE cis-reporter (Attagene), mRNA transcription readout; actives raise or lower the signal. In a few lines: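 HepG2 cells transiently transfected with multiplexed cis-promoter reporter units; after 24 h compound exposure, reporter mRNA quantified by RT-PCR, FAM labelling, HpaI digestion and capillary electrophoresis. Bidirectional fit versus DMSO baseline.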

Test [4] in a line: ATG_M_32_CIS: Attagene CIS-FACTORIAL HepG2 Assay for M32 Transcription Factor (Internal Marker) (AID 2282949).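 Note: background control marker of the multiplexed CIS panel rather than a real target.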 The settings on record: HepG2 Attagene cis-factorial M32 reporter, mRNA; actives raise or lower the signal. In short, it runs like this: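 Fluorescent capillary electrophoresis peaks of HpaI-digested, FAM-labelled RT-PCR reporter products give the signal. Source: transiently transfected human liver HepG2 cells, 24 h after chemical dosing; bidirectional fitting against DMSO.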

A short description of test [5]: ATG_M_06_CIS: Attagene CIS-FACTORIAL HepG2 Assay for M06 Transcription Factor (Internal Marker) (AID 2282950). The settings on record: HepG2 Attagene CIS-FACTORIAL M06 internal marker reporter; actives raise or lower the signal. In a few lines: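 Measured 24 h post-dosing in transiently transfected HepG2 cells, this internal-marker endpoint reports reporter mRNA via RT-PCR with fluorescent primer extension and capillary electrophoresis. DMSO served as negative control and baseline for bidirectional fitting.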

The target of test [6] is Hypoxia-inducible factor 1-alpha (Homo sapiens) (UniProt Q16665). The test can be described thus: ATG_HIF1a_CIS: Attagene CIS-FACTORIAL HepG2 Assay for human Hypoxia Inducible Factor 1 (HIF1A) (AID 2282951). The following applies: HepG2 Attagene cis-factorial HIF1a reporter transcription; actives raise or lower the signal. In short, it runs like this: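 RT-PCR/capillary electrophoresis fluorescence readout of reporter transcripts from endogenous-TF-driven cis elements in transfected HepG2 cells, 24 h exposure; activity fitted in both directions against DMSO controls.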
Hypoxia-inducible factor 1-alpha (Homo sapiens), sequence (Q16665 whole entry, looked up): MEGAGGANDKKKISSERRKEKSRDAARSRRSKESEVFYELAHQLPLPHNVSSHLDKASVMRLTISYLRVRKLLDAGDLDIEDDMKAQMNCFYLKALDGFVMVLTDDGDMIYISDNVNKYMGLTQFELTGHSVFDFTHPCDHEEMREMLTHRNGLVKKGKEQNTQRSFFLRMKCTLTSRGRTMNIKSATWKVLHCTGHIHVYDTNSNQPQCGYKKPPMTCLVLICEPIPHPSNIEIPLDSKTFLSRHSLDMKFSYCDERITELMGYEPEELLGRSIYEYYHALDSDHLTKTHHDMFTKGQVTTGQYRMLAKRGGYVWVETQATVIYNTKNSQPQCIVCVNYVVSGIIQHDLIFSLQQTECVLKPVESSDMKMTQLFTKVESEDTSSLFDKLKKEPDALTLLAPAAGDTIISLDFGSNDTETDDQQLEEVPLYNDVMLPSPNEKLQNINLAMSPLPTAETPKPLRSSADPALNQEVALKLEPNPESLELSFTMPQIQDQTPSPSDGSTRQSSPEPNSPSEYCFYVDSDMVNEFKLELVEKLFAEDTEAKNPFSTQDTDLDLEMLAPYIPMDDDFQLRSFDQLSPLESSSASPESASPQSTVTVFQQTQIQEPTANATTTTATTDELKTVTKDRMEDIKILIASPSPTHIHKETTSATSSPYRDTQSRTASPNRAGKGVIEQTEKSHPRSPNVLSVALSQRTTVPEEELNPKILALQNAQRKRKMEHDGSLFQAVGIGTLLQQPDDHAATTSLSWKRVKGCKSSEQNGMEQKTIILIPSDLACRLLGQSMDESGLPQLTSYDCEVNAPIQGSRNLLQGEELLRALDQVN

For test [7], the target named is Hepatocyte nuclear factor 6 (Homo sapiens) (UniProt Q9UBC0). Briefly: ATG_HNF6_CIS: Attagene CIS-FACTORIAL HepG2 Assay for human Hepatocyte Nuclear Factor 6 (HNF6) (AID 2282952). The following applies: HepG2 Attagene cis-factorial HNF6 reporter transcription; actives raise or lower the signal. In short, it runs like this: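 Reporter mRNA induction or loss in HepG2 after 24 h exposure; transient cis-MRTU transfection; fragments quantified by capillary electrophoresis; bidirectional analysis, DMSO as negative control.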
Hepatocyte nuclear factor 6 (Homo sapiens), sequence (Q9UBC0 whole entry, looked up, the tested form may be a part): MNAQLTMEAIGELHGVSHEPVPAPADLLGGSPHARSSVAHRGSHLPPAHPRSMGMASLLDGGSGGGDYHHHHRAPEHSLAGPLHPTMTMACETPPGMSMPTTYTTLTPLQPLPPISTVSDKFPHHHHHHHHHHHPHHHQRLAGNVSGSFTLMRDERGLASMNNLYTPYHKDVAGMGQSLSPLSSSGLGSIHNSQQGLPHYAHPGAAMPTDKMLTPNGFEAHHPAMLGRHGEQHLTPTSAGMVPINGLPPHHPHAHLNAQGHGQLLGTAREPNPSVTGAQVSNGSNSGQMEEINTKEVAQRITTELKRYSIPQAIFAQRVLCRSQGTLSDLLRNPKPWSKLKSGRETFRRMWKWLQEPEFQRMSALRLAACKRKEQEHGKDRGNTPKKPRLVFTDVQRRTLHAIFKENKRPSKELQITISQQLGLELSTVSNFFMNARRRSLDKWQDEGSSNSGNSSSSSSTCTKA

The target of test [8] is Heat shock factor protein 1 (Homo sapiens) (UniProt Q00613). The test can be described thus: ATG_HSE_CIS: Attagene CIS-FACTORIAL HepG2 Assay for human Heat Shock Transcription Factor 1 (HSE) (AID 2282953). The settings on record: HepG2 HSE cis-reporter, Attagene RNA transcription; actives raise or lower the signal. In short, it runs like this: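 Reporter mRNA induction in HepG2 is measured 24 h after dosing, using transiently transfected multiplexed cis-regulated reporter units. Signal comes from capillary electrophoresis of labelled RT-PCR products, with DMSO as negative control.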
Heat shock factor protein 1 (Homo sapiens), sequence (Q00613 whole entry, looked up): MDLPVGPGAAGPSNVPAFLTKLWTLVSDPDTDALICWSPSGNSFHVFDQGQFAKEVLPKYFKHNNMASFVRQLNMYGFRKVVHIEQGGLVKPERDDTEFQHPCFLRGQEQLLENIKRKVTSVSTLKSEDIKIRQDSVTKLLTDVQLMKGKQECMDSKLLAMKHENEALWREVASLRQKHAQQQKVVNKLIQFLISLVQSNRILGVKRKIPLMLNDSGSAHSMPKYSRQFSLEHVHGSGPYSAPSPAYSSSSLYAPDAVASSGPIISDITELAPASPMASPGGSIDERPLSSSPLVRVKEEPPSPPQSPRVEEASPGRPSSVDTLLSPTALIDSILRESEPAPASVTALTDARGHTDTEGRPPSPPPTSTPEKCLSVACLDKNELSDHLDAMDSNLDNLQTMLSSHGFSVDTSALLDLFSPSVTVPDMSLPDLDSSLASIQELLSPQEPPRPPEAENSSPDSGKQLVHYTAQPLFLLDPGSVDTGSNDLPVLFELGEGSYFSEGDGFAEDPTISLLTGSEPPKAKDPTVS

A short description of test [9]: ATG_MRE_CIS: Attagene CIS-FACTORIAL HepG2 Assay for human Metal Responsive Element (MRE) (AID 2282954). The settings on record: HepG2 MRE cis-reporter transcription, Attagene multiplex; actives raise or lower the signal. In a few lines:
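HepG2 cells transiently transfected with cis-element-driven reporter units; mRNA measured 24 h after dosing. Reporter transcripts quantified by RT-PCR, FAM labelling, HpaI digestion and capillary electrophoresis; bidirectional fit versus DMSO.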

The nature of test [10]: ATG_PBREM_CIS: Attagene CIS-FACTORIAL HepG2 Assay for human Phenobarbital-responsive Enhancer Module (PBREM) (AID 2282955). The following applies: HepG2 PBREM cis-reporter, Attagene multiplexed transcription; actives raise or lower the signal. In a few lines: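 Reporter mRNA read by RT-PCR, 6-FAM primer extension, HpaI digestion and capillary electrophoresis. Transfected HepG2 cells, 24 h compound exposure. Gain or loss of signal fitted bidirectionally relative to DMSO baseline.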

Values joined by “and” are separate entries in the source; they are usually repeats but may differ in a detail not shown here. Equal values may be shown once. Some structures have more than one record in an assay (separate samples or runs), and their calls can disagree. Active and inactive are the calls of the source. Rule for the calls: active = hit-call score of the fitted dose curve at least 0.9, where 1 is the maximum; inactive = score below 0.9.

Bile acid receptor (Homo sapiens), sequence (Q96RI1 whole entry, looked up): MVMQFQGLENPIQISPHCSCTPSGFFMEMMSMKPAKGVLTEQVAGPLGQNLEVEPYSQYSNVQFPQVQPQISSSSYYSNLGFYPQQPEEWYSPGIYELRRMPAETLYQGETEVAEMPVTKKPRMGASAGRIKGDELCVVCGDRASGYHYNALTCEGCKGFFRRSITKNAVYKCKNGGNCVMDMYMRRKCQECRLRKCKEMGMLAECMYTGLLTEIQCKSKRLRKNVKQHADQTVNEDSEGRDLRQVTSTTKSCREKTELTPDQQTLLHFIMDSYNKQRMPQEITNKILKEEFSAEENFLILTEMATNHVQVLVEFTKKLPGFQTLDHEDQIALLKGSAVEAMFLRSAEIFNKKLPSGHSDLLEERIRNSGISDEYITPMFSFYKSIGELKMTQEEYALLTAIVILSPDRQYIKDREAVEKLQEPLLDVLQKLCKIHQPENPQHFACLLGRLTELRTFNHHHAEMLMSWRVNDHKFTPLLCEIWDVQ

Take `c1ccc(C[n+]2cccc3ccccc32)cc1`: the result in [1], in [2], in test [3], in [4], in test [5] and in [6] was inactive. Further, the outcome in test [7], in test [8], in [9] and in test [10] was inactive.
As for `CCCCCCCCCCCC[N+](C)(C)C`, the compound was classed as inactive in [1], in test [2], in [4], in [5], in test [6] and in test [7]. Also, the call in [8], in test [9] and in test [10] was inactive. Further, the AC50 – broadly, the midpoint of the concentration-response curve, whichever way the signal moves – was 16.6 µM (active) and 15.3 µM (active) in test [3]; 33.4 µM (active) in test [9].
Regarding `O=C(O)Cn1c(=O)n(Cc2ccc(Br)cc2F)c(=O)c2ccc(Cl)cc21`, the call in [1], in test [2], in [3], in test [4], in test [5] and in test [6] was inactive. In addition, the compound was classed as inactive in test [7], in test [8], in [9] and in test [10].
On to `Clc1ccccc1C(c1ccccc1)(c1ccccc1)n1ccnc1`, for which the result in test [1], in test [2], in [4], in test [5] and in test [7] was inactive. In addition, the AC50 in [3] is 11.1 µM (active); in test [8], 19.1 µM (active); in test [9], 15 µM (active); in test [10] it was 11.1 µM (active).
On to `O=C=NCCCCCCN=C=O`, for which the compound was classed as inactive in test [1], in test [3], in test [4], in test [5], in [6] and in test [7]. For the same compound, the outcome in [8], in test [9] and in [10] was inactive.
Take `CCCCCCCCN(C)CCCCCCCC`: the result in [2], in test [3], in test [4], in [5], in [6] and in test [7] was inactive. For the same compound, the compound was classed as inactive in test [8], in test [9] and in test [10].
For the compound `CCCCCCCCCC(=O)O`, the compound was called inactive in [2], in test [3], in [4], in test [5], in [6] and in [7]. Also, the call in test [8] and in test [9] was inactive.
In the case of `CC(C)(O)c1ccc(CNC(=O)c2cccnc2Oc2ccc3nonc3c2)cc1`, the compound was called inactive in [2], in test [3], in [4], in [5], in test [6] and in test [7]. The compound was called inactive in test [8] and in test [9]. In addition, the AC50 in [10] was 33.4 µM (active).
Regarding `CCCCCc1ccc(N)cc1`, the call in test [3], in [4], in test [5], in test [6], in [7] and in test [8] was inactive. For the same compound, the call in test [9] and in [10] was inactive. The AC50 was 2.57 µM (active) in test [6] and 46 µM (active) in test [9].
As for `Clc1cc(Cl)c2c(c1)N=C1CCCCCN1C2`, the compound was called inactive in [1], in test [2], in test [3], in [4], in test [5] and in [6]. Moreover, the compound was classed as inactive in test [7], in test [8], in test [9] and in test [10].
`CC1(C)NC(=O)N(c2ccc([N+](=O)[O-])c(C(F)(F)F)c2)C1=O`: the result in test [1], in test [3], in test [4], in test [5], in test [7] and in test [8] was inactive. The result in [9] and in [10] was inactive.
Consider `CC(=O)N1CCN(c2ccc(OC[C@H]3CO[C@](Cn4ccnc4)(c4ccc(Cl)cc4Cl)O3)cc2)CC1`, for which the AC50 is 48.5 µM (active) in test [1], 15.1 µM (active) in test [3], 55.6 µM (active) in [8] and 33.9 µM (active) in test [9]. The call in test [2], in test [4], in [5], in test [7] and in test [10] was inactive.
`Oc1ccccc1`: the call in test [1], in [3], in [4], in test [5], in test [6] and in test [7] was inactive. The call in [9] and in [10] was inactive.
Turning to `CCN(Cc1cccc(S(=O)(=O)O)c1)c1ccc(C(=C2C=CC(=[N+](CC)Cc3cccc(S(=O)(=O)O)c3)C=C2)c2ccccc2S(=O)(=O)[O-])cc1`, the result in test [1], in [3], in [4], in test [5], in test [6] and in test [7] was inactive. Also, the result in test [8], in test [9] and in [10] was inactive.
For the compound `Cc1occc1C(=O)Nc1ccc(C(=O)N2CCC(F)(F)/C(=C\C(=O)N3CCC(N4CCCCC4)CC3)c3ccccc32)cc1`, the result in test [1], in test [4], in test [5], in [6] and in [10] was inactive. In addition, the AC50 in [2] was 57.8 µM (active); in test [3], 34.5 µM (active); in test [7] it was 49.8 µM (active); in test [9] it was 23.7 µM (active).
In the case of `CC[C@@H]1C[C@H](N(Cc2cc(C(F)(F)F)cc(C(F)(F)F)c2)C(C)=O)c2cc(C(F)(F)F)ccc2N1C(=O)OC(C)C`, the compound was classed as inactive in test [2], in test [3], in [4], in test [5], in test [6] and in [7]. Also, the compound was called inactive in [8] and in test [9]. Further, the AC50 in test [10] was 0.181 µM (active).
In the case of `c1ccc2n[nH]nc2c1`, the call in [2], in test [3], in [4], in test [5], in test [6] and in [7] was inactive. In addition, the compound was classed as inactive in test [8], in test [9] and in [10].
Take `O=C1c2ccccc2C(=O)N1CCc1noc(-c2ccc(CN3CCCCCC3)s2)n1`: the compound was classed as inactive in [1], in test [3], in test [4], in test [5], in test [7] and in test [8]. The AC50 is 51.2 µM (active) in test [6], 84.5 µM (active) in test [9] and 24.1 µM (active) in [10].
For `O=C(O)c1ccccc1-n1cc(C(=O)O)c(=O)c2cc(Nc3c(F)cc(F)cc3Cl)c(Cl)cc21`, the outcome in test [1], in test [2], in test [3], in test [4], in test [5] and in test [6] was inactive. For the same compound, the compound was classed as inactive in test [7], in test [8], in test [9] and in test [10].
With `O=C(OCCCCCCOC(=O)c1ccccc1)c1ccccc1`, the outcome in test [1], in test [2], in test [3], in [4], in test [5] and in test [6] was inactive. In addition, the call in [7], in test [8], in [9] and in test [10] was inactive.

Source of the values: PubChem BioAssay (EPA / NIEHS).
